Rows were chosen to be rich in hits. Some 2.8% of all compounds tested hit in one or more screens of this group.
Pol kappa inh – DNA polymerase kappa (human) inhibition. Q9UBT6. purified Pol kappa, fluorescent DNA synthesis assay, 10 min. Potency, µM (series often up to 107 µM), for the others: top-dose activity, negative = inhibition, most hits filed as inhibitors. 400,000 tested, 0.53% active; further: potency means the concentration at half of the fitted maximal effect; on the % scale 0 is the no-effect control and ±100 the full control effect
Target sequence (Q9UBT6 whole entry, looked up): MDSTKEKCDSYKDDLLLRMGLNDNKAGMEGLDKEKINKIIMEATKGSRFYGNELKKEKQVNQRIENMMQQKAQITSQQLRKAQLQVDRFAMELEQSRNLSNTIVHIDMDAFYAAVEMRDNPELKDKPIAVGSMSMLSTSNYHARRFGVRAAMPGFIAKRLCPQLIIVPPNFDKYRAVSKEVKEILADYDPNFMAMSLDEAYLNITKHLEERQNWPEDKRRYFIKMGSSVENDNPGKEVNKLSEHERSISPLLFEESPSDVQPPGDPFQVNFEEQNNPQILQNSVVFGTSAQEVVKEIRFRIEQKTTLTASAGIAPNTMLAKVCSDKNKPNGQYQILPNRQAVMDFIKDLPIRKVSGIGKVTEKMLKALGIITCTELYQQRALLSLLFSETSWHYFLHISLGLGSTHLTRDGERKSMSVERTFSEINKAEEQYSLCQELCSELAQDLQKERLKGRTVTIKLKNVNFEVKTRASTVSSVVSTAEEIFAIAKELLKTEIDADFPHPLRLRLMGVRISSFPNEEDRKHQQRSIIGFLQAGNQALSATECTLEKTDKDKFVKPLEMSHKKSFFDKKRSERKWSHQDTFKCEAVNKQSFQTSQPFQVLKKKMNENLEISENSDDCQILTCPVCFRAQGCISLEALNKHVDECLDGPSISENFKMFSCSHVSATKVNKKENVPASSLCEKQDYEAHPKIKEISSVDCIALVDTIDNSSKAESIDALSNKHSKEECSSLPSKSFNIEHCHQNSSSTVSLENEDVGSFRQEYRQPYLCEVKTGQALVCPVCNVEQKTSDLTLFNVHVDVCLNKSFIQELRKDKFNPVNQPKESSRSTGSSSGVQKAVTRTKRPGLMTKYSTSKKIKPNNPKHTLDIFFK
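Kinetic fluorescence readout at 0 and 10 min followed reaction start with substrate at 50 nM final. Beforehand, enzyme (10 nM Pol kappa) stood 15 min with compound at room temperature; buffer-only wells were negative controls.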
POLH inh – inhibitors of human DNA polymerase eta. Q9Y253. recombinant Pol eta, fluorescent DNA replication assay. Potency, µM (top dose mostly 114 µM), for the others: top-dose activity change, negative = inhibition, actives largely listed as inhibitors. 390,000 tested, 1.2% active. AID 588591; further: potency means the concentration at half of the fitted maximal effect; on the % scale 0 is the no-effect control and ±100 the full control effect
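Fluorescent replication assay: 50 nM final substrate added after a 15 min room-temperature compound preincubation with 10 nM enzyme. Signal taken at 0 min and again at 10 min.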
WRN inhibitor – inhibitors of human WRN helicase. Q14191. WRN helicase unwinding, fluorescent forked duplex, kinetic. Potency, µM (series often up to 114 µM), for the others: top-dose activity change, negative = inhibition, usual class: inhibitors. 360,000 tested, 0.46% active. AID 651768; further: potency means the concentration at half of the fitted maximal effect; on the % scale 0 is the no-effect control and ±100 the full control effect; nearly all actives have a fitted effect of over 55% in size
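Enzyme (20 nM final) and test compound sit together 15 min at room temperature before substrate addition. Substrate is a single-forked duplex oligonucleotide (100 nM) labelled with fluorophore and quencher, with 2 mM ATP; helicase unwinding raises red fluorescence, read kinetically.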
Pol beta inh – DNA polymerase beta (human) inhibition. Pol beta primer extension/strand displacement, fluorescence kinetic. Potency, µM (highest dose often 114 µM), for inactives: at the highest dose activity change, negative = inhibition, hits mostly inhibitors. 340,000 tested, 1.3% active. AID 485314; further: potency means the concentration at half of the fitted maximal effect; on the % scale 0 is the no-effect control and ±100 the full control effect
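Enzyme-only controls used 10 nM Pol beta; buffer lacking enzyme served as negative control. Compound preincubated 15 min, then 50 nM substrate added; 0 and 10 min reads at room temperature.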
POLI inh – DNA polymerase iota (human) inhibition; Q9UNA4; Pol iota fluorescent replication assay, 10 min; Potency, µM (series often up to 115 µM), for the others: top-dose activity, negative = inhibition, actives largely listed as inhibitors; 390,000 tested, 1% active; further: potency means the concentration at half of the fitted maximal effect
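Fluorescent replication assay read twice, at 0 min and 10 min after adding 50 nM (final) substrate. Enzyme (10 nM) and compounds were first incubated 15 min at room temperature; enzyme-free buffer wells were negative controls.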
PI5P4Ka inh – PI5P4K alpha (human) kinase inhibition. 330,000 tested, 1.2% active. max response, %. PI5P4Kalpha enzyme, ADP-Glo luminescence, 60 min; hits give low values. AID 652105; active means max response of -50% or lower; inconclusive means between -30% and -50%; inactive means -30% or higher; further: value at the top dose of about 77 µM; on the % scale 0 is the no-effect control and ±100 the full control effect
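Single end-point luminescence (ADP-Glo) quantified ADP from PI5P4Kalpha turnover; ATP 5 microM final, 1 h at RT, 0.1% CHAPS and 0.28 mM EGTA in HEPES pH 7.4.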
Starred values were filed as active, the others as inactive; [ ] = another dose, or the depositor's remark. Unless noted, the call rests on the fitted dose curve; in most records, active means well fitted curve in the direction sought with a large enough effect; inconclusive means small, poorly fitted or top-dose-only effect, or another doubt; inactive means no such curve, though single readings can be large; an effect the other way counts as inactive or inconclusive.

`O=c1[nH]c(=O)n(Cc2ccccc2)c2nc(-c3cccs3)n(CCO)c12` gave Pol kappa inh -7%, POLH inh -2%, WRN inhibitor -11%, Pol beta inh 35µM*, POLI inh -15% and PI5P4Ka inh -25.
`CCOc1ccccc1C(O)C1=CC(=O)c2ccccc2C1=O` (stereo unspecified) gave Pol kappa inh inconclusive, POLH inh 3.2µM*, WRN inhibitor inconclusive, POLI inh 6.3µM* and PI5P4Ka inh inconclusive.
For C#CCOCCOCCOCCNc1nc(N2CCN(C(=O)[C@H](CCCCN)n3cc([C@@H](N)C(C)CC)nn3)CC2)nc(N2CCN(C(=O)[C@H](Cc3cc4ccccc4[nH]3)n3cc([C@@H](N)CC(C)C)nn3)CC2)n1 (stereo partly specified) the results were Pol kappa inh -9%, POLH inh -16%, WRN inhibitor inconclusive, Pol beta inh 68%, POLI inh 4% and PI5P4Ka inh -57*.
Screening COc1cc(/C=N\Nc2nncn2N)ccc1OC(C)=O returned Pol kappa inh -27%, POLH inh -10%, WRN inhibitor 0%[11.6 µM], Pol beta inh 17%, POLI inh 7.1µM* and PI5P4Ka inh -5.
`COC1=C(OC)C(=O)C(CCCCCCCCCCO)=C(C)C1=O` gave Pol kappa inh -11%[60.1 µM] and Pol beta inh -14%.
CCCCCc1c2c(cc(O)c1C(=O)O)OC(=O)c1cc(C(=O)CCCC)c(OC)cc1O2 was read as Pol kappa inh -7%, POLH inh 79µM*, WRN inhibitor inconclusive, POLI inh inconclusive and PI5P4Ka inh -24.
For CCOCCCNC(=O)CSc1nnc(-c2ccc(S(=O)(=O)N3CCCC3)cc2)n1C the results were Pol kappa inh -10%, POLH inh -18%, WRN inhibitor 2%, Pol beta inh 41%, POLI inh 119% and PI5P4Ka inh -7.
For Cc1ccc(N2CCN(C3=NC(=O)/C(=C\c4cn[nH]c4-c4ccccc4)S3)CC2)cc1 the results were Pol kappa inh -5%, POLH inh -11%, WRN inhibitor 6%, Pol beta inh 2%, POLI inh 101% and PI5P4Ka inh -25.
COc1[nH]c(/N=C/c2ccccc2)c(C#N)c1C#N was read as Pol kappa inh inconclusive, POLH inh -7%, WRN inhibitor -34%, Pol beta inh 89µM*, POLI inh 79µM* and PI5P4Ka inh inconclusive.
For Nc1cc(N)cc(N)c1 the results were Pol kappa inh inconclusive and POLI inh 1.6µM*.
COc1ccc(Nc2cc3n(c(=O)n2)CCc2cc(OC)c(OC)cc2-3)cc1 was read as Pol kappa inh -12%, POLH inh -21%, WRN inhibitor -28%, Pol beta inh -25%, POLI inh 196% and PI5P4Ka inh -21.
For CC(C)C(=O)N1CCCC1(C)C(=O)NCc1ccc(Cl)cc1 (stereo unspecified) the results were WRN inhibitor 2% and PI5P4Ka inh 0.
Cc1cccc(-c2onc3ccc(C(=O)/C=C/N(C)C)cc23)c1 was read as Pol kappa inh 11%, POLH inh -23%, WRN inhibitor -19%, Pol beta inh -15%, POLI inh -26% and PI5P4Ka inh -68*.
O=[n+]1c2c(n([O-])c3cc(F)c(N4CCCC4)cc31)CCCC2 was read as Pol kappa inh -11%, POLH inh inconclusive, WRN inhibitor inconclusive, Pol beta inh -9%, POLI inh inconclusive and PI5P4Ka inh -1.
Cc1cc(C(=O)COC(=O)Cc2ccc(Cl)cc2)c(C)n1C was read as Pol kappa inh inconclusive, POLH inh inconclusive, WRN inhibitor -23%, POLI inh 35µM* and PI5P4Ka inh -17.
`O=C(N/N=C/c1ccccn1)c1ccco1` gave Pol kappa inh 0%, POLH inh -2%, WRN inhibitor -2%, Pol beta inh 23% and POLI inh inconclusive.
